# In PubChem BioAssay AID1159580 (chemical genetic matrix, 2015):
# Where “and” joins values, the source holds several entries; their conditions need not be identical. Identical values can stand only once. The campaign covered roughly 5,500 compounds. About 2,000 (36%) were called active. Not shown: some 18% with an inconclusive outcome. Some of the results follow. Values without a mark were called inactive. Cut-off read from the data, not from the text of the source: active = normalized growth mostly below about 0.91 (no sharp cut-off); inconclusive = no clear call, values can overlap the other calls; inactive = mostly above about 0.92.
# Assay: chemical genetic growth profiling, strain panel (AID 1159580);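 note: tested at 20 µM; growth read once vehicle control cultures reached saturation at 30 °C; 1 = growth at the plate median or of vehicle wells; lower values mean less growth of the strain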
# Details: S. cerevisiae deletion strains, growth OD
smiles,measurement,setting,value
COc1cc2c(cc1OC)[C@@H]1C(=O)c3ccc4c(c3O[C@@H]1CO2)CC(C(C)C)O4 (some centres not stated),normalized growth,"locus YAL021C, strain ccr4, stronger effect = lower value",0.989
same,normalized growth,"locus YAL026C, strain drs2, stronger effect = lower value",0.969
same,normalized growth,"locus YAL030W, strain snc1, stronger effect = lower value",0.998
same,normalized growth,"locus YBL061C, strain skt5, stronger effect = lower value",1
same,normalized growth,"locus YBR009C, strain hhf1, stronger effect = lower value",0.938
same,normalized growth,"locus YBR021W, strain FUR4, stronger effect = lower value",0.993
same,normalized growth,"locus YBR023C, strain chs3, stronger effect = lower value",0.981
same,normalized growth,"locus YBR171W, strain sec66, stronger effect = lower value",0.974
same,normalized growth,"locus YBR229C, strain ROT2, stronger effect = lower value",0.994
same,normalized growth,"locus YBR231C, strain swc5, stronger effect = lower value",0.932
same,normalized growth,"locus YBR279W, strain paf1, stronger effect = lower value",0.982
same,normalized growth,"locus YCL011C, strain gbp2, stronger effect = lower value",0.991
same,normalized growth,"locus YCL016C, strain dcc1, stronger effect = lower value",0.984
same,normalized growth,"locus YCL029C, strain bik1, stronger effect = lower value",1.02
same,normalized growth,"locus YCL061C, strain MRC1, stronger effect = lower value",0.96
same,normalized growth,"locus YCL069W, strain vba3, stronger effect = lower value",0.99
same,normalized growth,"locus YCR088W, strain abp1, stronger effect = lower value",0.99
same,normalized growth,"locus YDL005C, strain med2, stronger effect = lower value",0.978
same,normalized growth,"locus YDL035C, strain GPR1, stronger effect = lower value",0.972
same,normalized growth,"locus YDL040C, strain nat1, stronger effect = lower value",0.985
same,normalized growth,"locus YDL074C, strain BRE1, stronger effect = lower value",0.952
same,normalized growth,"locus YDL101C, strain DUN1, stronger effect = lower value",0.982
same,normalized growth,"locus YDL185W, strain tfp1, stronger effect = lower value",1.01
same,normalized growth,"locus YDL192W, strain arf1, stronger effect = lower value",1.01
same,normalized growth,"locus YDR001C, strain nth1, stronger effect = lower value",0.987
same,normalized growth,"locus YDR069C, strain doa4, stronger effect = lower value",1
same,normalized growth,"locus YDR101C, strain arx1, stronger effect = lower value",0.998
same,normalized growth,"locus YDR137W, strain rgp1, stronger effect = lower value",0.89
same,normalized growth,"locus YDR150W, strain NUM1, stronger effect = lower value",1.01
same,normalized growth,"locus YDR159W, strain sac3, stronger effect = lower value",0.957
same,normalized growth,"locus YDR162C, strain NBP2, stronger effect = lower value",0.941
same,normalized growth,"locus YDR195W, strain ref2",0.982
same,normalized growth,"locus YDR297W, strain sur2, stronger effect = lower value",0.972
same,normalized growth,"locus YDR318W, strain mcm21, stronger effect = lower value",1
same,normalized growth,"locus YDR334W, strain swr1, stronger effect = lower value",0.99
same,normalized growth,"locus YDR335W, strain msn5, stronger effect = lower value",1.01
same,normalized growth,"locus YDR388W, stronger effect = lower value",1.01
same,normalized growth,"locus YDR392W, strain spt3, stronger effect = lower value",0.707 (active)
same,normalized growth,"locus YDR502C, strain sam2, stronger effect = lower value",0.998
same,normalized growth,"locus YEL003W, strain gim4, stronger effect = lower value",0.959
same,normalized growth,"locus YEL037C, strain rad23, stronger effect = lower value",0.999
same,normalized growth,"locus YEL061C, strain CIN8 (second series), stronger effect = lower value",0.99
same,normalized growth,"locus YEL061C, strain CIN8, stronger effect = lower value",1
same,normalized growth,"locus YER015W, strain faa2, stronger effect = lower value",0.965
same,normalized growth,"locus YER016W, strain bim1, stronger effect = lower value",0.984
same,normalized growth,"locus YER110C, stronger effect = lower value",1.01
same,normalized growth,"locus YER111C, strain swi4, stronger effect = lower value",1.01
same,normalized growth,"locus YER155C, strain BEM2 (second series), stronger effect = lower value",0.931
same,normalized growth,"locus YER155C, strain BEM2, stronger effect = lower value",1
same,normalized growth,"locus YER167W, strain BCK2, stronger effect = lower value",1
same,normalized growth,"locus YFR010W, strain ubp6, stronger effect = lower value",0.98
same,normalized growth,"locus YGL078C, strain dbp3, stronger effect = lower value",1.01
same,normalized growth,"locus YGL086W, strain mad1, stronger effect = lower value",0.985
same,normalized growth,"locus YGL167C, strain pmr1, stronger effect = lower value",0.987
same,normalized growth,"locus YGL173C, strain kem1, stronger effect = lower value",0.977
same,normalized growth,"locus YGL227W, strain vid30, stronger effect = lower value",0.975
same,normalized growth,"locus YGL240W, strain doc1, stronger effect = lower value",0.956
same,normalized growth,"locus YGL248W, strain PDE1, stronger effect = lower value",0.979
same,normalized growth,"locus YGL253W, strain hxk2, stronger effect = lower value",0.96
same,normalized growth,"locus YGR135W, strain pre9, stronger effect = lower value",1.02
same,normalized growth,"locus YGR252W, strain gcn5, stronger effect = lower value",0.895
same,normalized growth,"locus YHR013C, strain ard1, stronger effect = lower value",0.998
same,normalized growth,"locus YHR027C, strain rpn1, stronger effect = lower value",0.993
same,normalized growth,"locus YHR030C, strain SLT2, stronger effect = lower value",1.01 and 1.04
same,normalized growth,"locus YHR079C, strain IRE1 (second series), stronger effect = lower value",1.01
same,normalized growth,"locus YHR079C, strain IRE1, stronger effect = lower value",1.07
same,normalized growth,"locus YHR094C, strain hxt1, stronger effect = lower value",1.01
same,normalized growth,"locus YHR129C, strain ARP1, stronger effect = lower value",0.998
same,normalized growth,"locus YHR142W, strain chs7, stronger effect = lower value",0.986
same,normalized growth,"locus YHR200W, strain rpn10, stronger effect = lower value",1.02
same,normalized growth,"locus YIL066C, strain RNR3, stronger effect = lower value",0.945
same,normalized growth,"locus YIL073C, strain SPO22, stronger effect = lower value",1.03
same,normalized growth,"locus YIL125W, strain kgd1, stronger effect = lower value",0.989
same,normalized growth,"locus YIR030C, strain dcg1, stronger effect = lower value",1
same,normalized growth,"locus YJL092W, strain hpr5, stronger effect = lower value",0.994
same,normalized growth,"locus YJL095W, strain BCK1 (second series), stronger effect = lower value",0.98
same,normalized growth,"locus YJL095W, strain BCK1, stronger effect = lower value",0.944 and 1.04
same,normalized growth,"locus YJL115W, strain asf1, stronger effect = lower value",0.987
same,normalized growth,"locus YJL129C, strain trk1, stronger effect = lower value",0.92
same,normalized growth,"locus YJL134W, strain LCB3, stronger effect = lower value",1.01
same,normalized growth,"locus YJL154C, strain vps35, stronger effect = lower value",0.993
same,normalized growth,"locus YJL164C, strain tpk1, stronger effect = lower value",0.981
same,normalized growth,"locus YJL166W, strain qcr8, stronger effect = lower value",0.934
same,normalized growth,"locus YJL168C, strain set2, stronger effect = lower value",1.01
same,normalized growth,"locus YJL187C, strain SWE1 (second series), stronger effect = lower value",0.981
same,normalized growth,"locus YJR043C, strain POL32, stronger effect = lower value",0.976
same,normalized growth,"locus YJR066W, strain TOR1, stronger effect = lower value",0.987
